Hits are enriched below; roughly 10% of the tested compounds scored in any of these assays.
12-hLO inh: qHTS Assay for Inhibitors of 12-hLO (12-human lipoxygenase) | AID 1452, 2008 | 150,000 compounds, 0.12% hits | Potency, µM (series often up to 57.1 µM), for inactives: top-dose activity change, negative = inhibition, hits mostly inhibitors | purified 12-hLO, xylenol orange hydroperoxide absorbance; active means well fitted inhibition curve with a large enough effect; inconclusive means small, poorly fitted or top-dose-only effect; further: potency means the concentration at half of the fitted maximal effect; nearly all actives have a fitted effect of over 55% in size
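150 nM 12hLO, 25 mM Hepes pH 7.0 + 0.01% Triton X-100; cpd preinc 15 min RT; 40 uM arachidonic acid, 30 min RT; Fe-XO 30 min; A573/A405 ratio as read-out.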
LMNA splice mod: qHTS Assay for Modulators of Lamin A Splicing | 200,000 compounds, 0.01% hits | AID 1487, 2009 | HeLa LMNA splicing GFP/RFP minigene ratio, 48 h | Potency, µM (top dose mostly 46.1 µM), inactives show at the top dose ratio change, negative = inhibition, actives largely listed as inhibitors; active means well fitted inhibition curve with a large enough effect in the signal ratio, with a control signal flat, not every such curve was filed as active; inconclusive means small, poorly fitted or top-dose-only effect, or effect the other way, or a change in a side signal; the % refers to the signal ratio; further: potency means the concentration at half of the fitted maximal effect
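Read-out is the ratio of GFP to DsRed2 object intensity, acquired by 488 nm laser-scanning cytometry on HeLa lamin A-EGFP minigene reporter cells. Compound incubation 48 hrs at 37 °C in Opti-MEM with 2% FBS; DMSO 0.5% final.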
HPGD inh: qHTS Assay for Inhibitors of HPGD (15-Hydroxyprostaglandin Dehydrogenase); 15-hydroxyprostaglandin dehydrogenase [NAD(+)] (Homo sapiens), P15428; 150,000 compounds, 4.3% hits; Potency, µM, for the others: at the top dose activity change, negative = inhibition, actives largely listed as inhibitors; purified HPGD, NADH fluorescence kinetic, PGE2 substrate; AID 894, 2007; further: potency means the concentration at half of the fitted maximal effect
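20 nM HPGD preincubated 15 min at room temperature with compound in 50 mM Tris-HCl pH 8, 0.01% Tween 20. Started with 1 mM NAD+ and 30 uM prostaglandin E2; NADH fluorescence (360/450 nm) read 5 times over 30-s intervals, last minus first.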
PNC assembly inh: High Content Assay for Compounds that inhibit the Assembly of the Perinucleolar Compartment; PC3M PTB-GFP, PNC prevalence imaging, 16 h; active compounds read low; activity change (PNC), negative = inhibition, % at 10 µM; 140,000 compounds, 3.1% hits; AID 2417, 2010;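 active means readout at or below -70, meaning at least 70% loss of cells showing the perinucleolar compartment, a nuclear body marking cancer cells; inconclusive means readout between -30 and a set limit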;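 further: plate controls were DMSO wells for no effect and camptothecin positive control wells for full effect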
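PC3M cells stably expressing PTB-GFP, 750–1000 cells/well, treated 16 h at 37 °C with compound (23 nl of library stock), in duplicate. After paraformaldehyde fixation and Hoechst stain, imaged at 20x; PNC prevalence scored by image analysis.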
ALDH1A1 inh: qHTS Assay for Inhibitors of Aldehyde Dehydrogenase 1 (ALDH1A1); Aldehyde dehydrogenase 1A1 (Homo sapiens), P00352; Purified ALDH1A1, NADH fluorescence, propionaldehyde substrate; Potency, µM (highest dose often 75.3 µM), for the others: at the highest dose activity, negative = inhibition, usual class: inhibitors; 220,000 compounds, 7.3% hits; AID 1030, 2008;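 further: potency means the concentration at half of the fitted maximal effect; plate controls were no enzyme wells and a reference inhibitor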
Target sequence (P00352 whole entry, looked up): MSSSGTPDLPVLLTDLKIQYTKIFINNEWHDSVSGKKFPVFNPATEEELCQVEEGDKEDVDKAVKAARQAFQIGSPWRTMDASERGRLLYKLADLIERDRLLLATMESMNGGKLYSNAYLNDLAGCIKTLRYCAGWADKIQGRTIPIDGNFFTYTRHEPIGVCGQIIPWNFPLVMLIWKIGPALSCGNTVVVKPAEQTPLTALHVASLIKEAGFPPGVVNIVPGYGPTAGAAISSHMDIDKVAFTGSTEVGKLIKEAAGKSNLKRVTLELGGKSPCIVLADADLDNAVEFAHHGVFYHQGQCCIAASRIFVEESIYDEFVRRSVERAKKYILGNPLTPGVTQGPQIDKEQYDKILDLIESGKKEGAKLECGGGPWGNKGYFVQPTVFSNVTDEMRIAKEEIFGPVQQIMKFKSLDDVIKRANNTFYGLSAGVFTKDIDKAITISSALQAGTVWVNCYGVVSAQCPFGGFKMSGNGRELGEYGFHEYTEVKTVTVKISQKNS
* marks the source's active call; other numbers are inactive results; ? = inconclusive; . = not tested or not shown; ! = not confirmed by another sample; [ ] = dose if it differs, or a comment. Unless noted, the call rests on the fitted dose curve; in most records, active means well fitted inhibition curve with a large enough effect (not every such curve was filed as active); inconclusive means small, poorly fitted or top-dose-only effect, or another doubt; inactive means no such curve, though single readings can be large or run the other way. Unless noted, on the % scale 0 is the no-effect control and ±100 the full control effect.

SMILES	12-hLO inh	LMNA splice mod	HPGD inh	PNC assembly inh	ALDH1A1 inh
CC1CN(S(=O)(=O)c2cccc(C(=O)OCC(=O)c3cccs3)c2)CC(C)O1 (stereo unspecified)	-1%	0%	-13%	27	?
Cc1ccc(NC(=S)NNC(=S)NCc2ccccc2)cc1	?	7%	-27%	-17	0.63µM*
Cc1nnc(SCC(C)C)[nH]c1=O	6%	?	-11%	7	-4%
O=C(CSc1nnnn1-c1ccccc1)Nc1ncc2c(n1)CC(c1ccco1)CC2=O (stereo unspecified)	-9%	?	-12%	-2	5µM*
CCN(CC)c1ccc(NC(=O)CN2C(=O)c3cccnc3Oc3ccccc32)c(C)c1	.	-20%[46 µM]	.	.	.
CCC(Sc1nc2nccnc2c(=O)n1Cc1ccc(C)cc1)C(=O)NC1CCCCC1 (stereo unspecified)	.	5%[46 µM]	.	.	.
Cc1c(OCc2ccccc2)cccc1OCc1ccccc1	-5%	12%	-11%	58	5%[13.5 µM]
O=C(CN1C(=O)C2C3CCC(C3)C2C1=O)NCc1ccco1 (stereo unspecified)	.	1%[46 µM]	.	.	0%
COc1ccc(-c2noc(-c3cc4ccccc4oc3=O)n2)cc1	3%	5%	-14%	-30	?
COc1cc(NS(=O)(=O)c2ccc(N/C=C(\C#N)c3nc4cc(Cl)ccc4o3)cc2)nc(OC)n1	?	?	28µM*	?	9%
CCOc1ccc(NC(=S)Nc2cccc3cnccc23)cc1	-9%	?	-15%	84	32µM*
CC1CCC/C(=C\Nc2ccc(O)cc2)C1=O (stereo unspecified)	?	0%	?	13	8.9µM*
CCC(=O)c1ccc(N2CCCCCC2)c(F)c1	-1%	9%	16µM*	24	?
O=C1c2cccc(O)c2C(=O)c2c(O)cccc21	-11%	?	35µM*!	43	?
CC(=O)c1ccc(NS(=O)(=O)c2ccc3[nH]c(=O)[nH]c3c2)cc1	.	-2%[46 µM]	.	.	.
Nc1c(S(=O)(=O)O)cc(Nc2cccc(S(N)(=O)=O)c2)c2c1C(=O)c1ccccc1C2=O	-21%[11.4 µM]	.	?	.	?
COC(=O)CC1C(=O)NCCN1C(=S)NC(=O)c1sc2ccccc2c1Cl (stereo unspecified)	.	-14%[46 µM]	.	.	13µM*
O=C1/C(=C\c2ccccn2)SC(=S)N1Nc1ncc(C(F)(F)F)cc1Cl	-15%	10%	32µM*	81	?
CC(C)CCn1c(=O)c2ccccc2n2c(CCl)nnc12	.	.	.	.	25µM*
CCOc1cccc(=O)c2c(C)n(Cc3ccco3)c(C)c12	-25%	17%	?	-100*	2.2µM*
CCC1=C(C[C@H]2NCCc3ccccc32)C[C@@H]2c3cc(OC)c(OC)cc3CCN2C1	3%[11.4 µM]	.	-9%	.	12%[13.5 µM]
COc1ccccc1C1N(c2cc(Cl)ccc2OC)C(=O)C2CCCN21 (stereo unspecified)	0%	-3%	1%	-106*	20%
O=[N+]([O-])c1ccc(N/N=C/c2cn(Cc3ccc(F)cc3)c3ccccc23)nc1	-1%	-8%	-21%	13	18µM*
N#C/C(=N\Nc1cccc2ccccc12)c1nnc2n1CCCCC2	1%	?	18µM*	-113*	22%
CCOC(=O)C(C(=O)c1ccccc1)[C@H](CCc1ccccc1)NC(=O)OC (stereo partly specified)	.	.	-4%	.	-3%
SMILES	12-hLO inh	LMNA splice mod	HPGD inh	PNC assembly inh	ALDH1A1 inh
C=CCSC1=C(C#N)C(c2ccccc2Cl)C(C(=O)c2cccs2)C(O)(C(F)(F)F)N1 (stereo unspecified)	-12%	-26%	-9%	-1	14µM*
COc1ccc(CN2C(=O)c3ccccc3C2C(=O)NC2CCCC(C)C2C)c(OC)c1 (stereo unspecified)	.	?	.	.	-4%
COC(=O)CSC1=NS(=O)(=O)c2ccccc21	1%	4%	22µM*	?	-6%
O=C(CNC(=O)c1ccc(F)cc1)N/N=C/c1ccc(O)c([N+](=O)[O-])c1	0%	-1%	25µM*	-25	?
O=C(/C=C/c1ccncc1)c1ccc(NC(=O)c2ccccc2F)cc1	-2%	-9%	25µM*	49	?
Cc1cc(C)nc(NC(=O)c2c(-c3ccccc3Cl)noc2C)n1	-1%	0%	-10%	?	0%
O=C(NC1CCCC1)C(c1ccncc1)N(CCCN1CCOCC1)C(=O)c1ccc(-c2ccccc2)[nH]1 (stereo unspecified)	.	16%[9.22 µM]	.	.	?
Cc1oc(C)c2c(=O)ccc3c(c12)OC(N)=C(C#N)C3c1ccccc1Cl (stereo unspecified)	-24%	-1%	-10%	-22	25µM*
COc1ccc(NCc2cccn2-c2nnc(N3CCCCCC3)s2)cc1	.	0%[46 µM]	.	.	.
Cc1ccc(C2CC(c3ccco3)=NN2S(C)(=O)=O)cc1 (stereo unspecified)	-3%	5%	-6%	-12	?
O=C(NN=C1CCC(c2ccccc2)CC1)c1ccccc1-n1cccc1 (stereo unspecified)	-3%	1%	-4%	31	?
CCNc1ncc2nc(-c3ccc(F)cc3)c(=O)n(CCOC)c2n1	.	-12%	.	.	?
CCOC(=O)c1[nH]c(C)c(/C=N/O)c1C	7%	0%	?	-115*	3%
Cc1noc(NS(=O)(=O)c2ccc(NC(=O)CCn3c(=O)oc4ccccc43)cc2)c1C	0%	-1%	-19%	?	4µM*
O=S(=O)(N/N=C/c1ccc(OC2CSC2)cc1)c1ccccc1	1%	-19%	-12%	9	?
COc1ccc(C(C)=O)cc1COC(=O)CNC(=O)c1ccc(F)cc1	2%	3%	?	-20	?
CCOc1ccccc1C(=O)NC(C)c1ccc2c(c1)OCO2 (stereo unspecified)	1%	-25%	?	-103*	12%
CCN(Cc1ccccc1)S(=O)(=O)c1ccc2c(c1)NC(=O)CC(=O)N2	.	?	.	.	14µM*
COc1ccc(CC(=O)OCCN(C)C)cc1	4%	17%	-12%	7	18%
CCn1ccc2c(OCC(=O)Nc3ccccc3C(F)(F)F)cccc2c1=O	.	9%[46 µM]	.	.	.
O=C(CN(CCc1ccccc1)C(=O)Cn1nnc(-c2cccs2)n1)NCc1ccco1	2%	-4%	-20%	36	13µM*
CCn1cc(S(=O)(=O)c2cccc(Cl)c2)c(=O)c2cc(F)c(N3CCC(C)CC3)cc21	.	7%[46 µM]	.	.	.
COc1ccc(NC(=O)CSc2n[nH]c(-c3ccccc3)n2)cc1Cl	.	8%[46 µM]	.	.	.
COc1ccccc1CN1CCN(C(=O)c2ccncc2)CC1	-9%	5%	-8%	35	?
COC(=O)C(C)Sc1nc2c(c(=O)[nH]c(=O)n2C)n1CCCc1ccccc1 (stereo unspecified)	-9%	6%	-30%	31	?
O=C(Cn1cnc2sc(-c3ccccc3)cc2c1=O)NCc1ccco1	-3%	?	16µM*	-90*	?
COc1cc(C=O)ccc1OCCCCOc1ccccc1[N+](=O)[O-]	-5%	?	-26%	?	5µM*

Screening data as filed in PubChem BioAssay.
